In the supplement of paper PMC6089552:
The whole screen tested about 3,200 compounds, of which about 300 (9.4%) showed activity. For the sample, actives were picked, then their nearest neighbours and some compounds at random.

Test system: A673/TR/shEF
Experiment: cell viability (LOESS-normalised, relative to median of negative controls) (log2 ratio); higher = more viable cells (less compound effect), active = hit call of the paper (over 3 MAD below the median)
Conditions: treatment time: 72 h
Method in brief: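 Viability of A673/TR/shEF Ewing sarcoma cells was determined by CellTiter-Glo luminescence. The cells, at 1,500 per well in 384-well plates, were grown with or without doxycycline from 24 h before compound addition to switch on EWS-FLI1 shRNA knockdown, then exposed for three days to library compounds at two or more concentrations or to DMSO controls. Signals were LOESS-corrected plate by plate, normalised to the negative-control median and log2-transformed.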

[1] = 0.25 µM, library screen: screen1, EWS-FLI1 expression: high (no doxycycline)
[2] = 0.25 µM, library screen: screen1, EWS-FLI1 expression: low (doxycycline-induced shRNA knockdown)
[3] = 2.5 µM, library screen: screen1, EWS-FLI1 expression: high (no doxycycline)
[4] = 2.5 µM, library screen: screen1, EWS-FLI1 expression: low (doxycycline-induced shRNA knockdown)
[5] = 0.25 µM, library screen: screen2, EWS-FLI1 expression: high (no doxycycline)
[6] = 0.25 µM, library screen: screen2, EWS-FLI1 expression: low (doxycycline-induced shRNA knockdown)
[7] = 2.5 µM, library screen: screen2, EWS-FLI1 expression: high (no doxycycline)
[8] = 2.5 µM, library screen: screen2, EWS-FLI1 expression: low (doxycycline-induced shRNA knockdown)
[9] = 0.103 µM, library screen: screen3, EWS-FLI1 expression: high (no doxycycline)
[10] = 0.103 µM, library screen: screen3, EWS-FLI1 expression: low (doxycycline-induced shRNA knockdown)
[11] = 0.308 µM, library screen: screen3, EWS-FLI1 expression: high (no doxycycline)
[12] = 0.308 µM, library screen: screen3, EWS-FLI1 expression: low (doxycycline-induced shRNA knockdown)
[13] = 0.926 µM, library screen: screen3, EWS-FLI1 expression: high (no doxycycline)
[14] = 0.926 µM, library screen: screen3, EWS-FLI1 expression: low (doxycycline-induced shRNA knockdown)
[15] = 2.8 µM, library screen: screen3, EWS-FLI1 expression: high (no doxycycline)
[16] = 2.8 µM, library screen: screen3, EWS-FLI1 expression: low (doxycycline-induced shRNA knockdown)
[17] = 8.3 µM, library screen: screen3, EWS-FLI1 expression: high (no doxycycline)
[18] = 8.3 µM, library screen: screen3, EWS-FLI1 expression: low (doxycycline-induced shRNA knockdown)
[19] = 25 µM, library screen: screen3, EWS-FLI1 expression: high (no doxycycline)
[20] = 25 µM, library screen: screen3, EWS-FLI1 expression: low (doxycycline-induced shRNA knockdown)

Measured: cell viability (log2)

CC(=O)Oc1ccc(O)cc1
inactive: [1] -0.0255 | [2] 0.056 | [3] 0.0239 | [4] 0.00436

COC1=CC(=O)OC(CCc2ccc(OC)c(OC)c2)C1 (centres undefined)
inactive: [1] 0.144 | [2] -0.00163 | [3] 0.181 | [4] 0.0406

COc1cc2occ(-c3ccc(O)cc3)c(=O)c2c(OC)c1O
inactive: [1] 0.0883 | [2] 0.0895 | [3] 0.108 | [4] 0.0533

O=c1cccc2cc(O)c(O)c(O)c2c1O
inactive: [1] -0.000737 | [2] -0.0453 | [3] 0.0367 | [4] 0.0294

COc1cc(OC)c2c(=O)c(OC)c(-c3ccc(OC)c(OC)c3)oc2c1
inactive: [1] 0.019 | [2] 0.0595 | [3] 0.0902 | [4] -0.0343

O=C1Cc2c([nH]c3ccc(Br)cc23)-c2ccccc2N1
inactive: [5] 0.148 | [6] 0.0907 | [7] 0.128 | [8] 0.118

O=C1Cc2c([nH]c3ccc([N+](=O)[O-])cc23)-c2ccccc2N1
inactive: [5] 0.0426 | [6] 0.0802
active: [7] -0.122 | [8] -0.312

O=c1c(-c2ccccc2)coc2cc(O)cc(O)c12
inactive: [1] -0.0366 | [2] 0.014 | [3] 0.0821 | [4] 0.099

CC(C)N1C(=O)/C(=C\c2ccco2)SC1=S
inactive: [1] 0.136 | [2] 0.0809 | [3] 0.114 | [4] 0.139

O=C(O[C@@H]1Cc2c(O)cc(O)cc2O[C@@H]1c1cc2cc([C@H]3Oc4cc(O)cc(O)c4C[C@H]3O)cc(=O)c(O)c2c(O)c1O)c1cc(O)c(O)c(O)c1
inactive: [1] 0.115 | [2] 0.032 | [3] 0.00601 | [4] -0.0597

COC(=O)c1cc(OC)c(=O)c2c(OC)c(OC)ccc2c1
inactive: [2] 0.0503 | [3] 0.0906 | [4] -0.0346
active: [1] -0.0869

COC(=O)c1cc(=O)c(O)c2c(O)c(O)ccc2c1
inactive: [1] 0.103 | [2] 0.0315 | [3] 0.145 | [4] 0.0325

COc1cc2cccc(OC)c(=O)c2c(OC)c1OC
inactive: [1] 0.0955 | [2] 0.0427 | [3] 0.109 | [4] 0.0214

COc1ccccc1NC(=O)C1=C(C)NC(=O)NC1c1cccc(Cl)c1 (centres undefined)
inactive: [1] 0.0986 | [2] 0.0367 | [3] 0.0178 | [4] 0.0125

CC(C)CCCCCOC(=O)COc1ccc(Cl)cc1Cl
inactive: [1] 0.0385 | [2] 0.102 | [3] 0.111 | [4] -0.0211

CC1(C)C2CC(=O)[C@]3(C)C(CC[C@@]4(C)[C@H](C(=O)O)OC(=O)C5OC543)[C@@]2(C)[C@@H](O)C[C@H]1O (some centres undefined)
inactive: [1] 0.0536 | [2] 0.0574 | [3] 0.0836 | [4] 0.107

Cc1cc(N2CCN(c3ncccn3)CC2)n2c(nc3ccccc32)c1C#N
inactive: [1] 0.119 | [2] 0.0784 | [3] 0.108 | [4] 0.0845

CC1(COc2ccc3c(c2)ncn3-c2ccc3cccc(N4CCC(N)CC4)c3n2)COC1
inactive: [9] -0.0477 | [10] -0.0112 | [11] 0.0251 | [12] 0.0104 | [13] 0.0241 | [14] 0.0302 | [15] 0.0311 | [16] 0.0382 | [18] -0.0084
active: [17] -0.22 | [19] -1.66 | [20] -0.632

COc1ccc(OC)c(CN2CCN(Cc3ccccc3F)CC2)c1
inactive: [1] 0.0715 | [2] 0.0693 | [3] 0.123 | [4] 0.0288

C=C1C2CCC3(C)C(c4ccoc4)OC(=O)CC13OC1CC(=O)C(C)(C)C(CC(=O)OC)C12C (centres undefined)
inactive: [1] 0.0862 | [2] 0.067 | [3] 0.0511 | [4] 0.0888

O=c1cc([C@H]2Oc3cc(O)cc(O)c3C[C@H]2O)cc2c([C@H]3Oc4cc(O)cc(O)c4C[C@H]3O)cc(O)c(O)c2c1O
inactive: [1] 0.0869 | [2] 0.0834 | [3] 0.134 | [4] 0.162

C[n+]1cc2c3c(ccc2c2ccc4cc5c(cc4c21)OCO5)OCO3
active: [3] -0.232 | [7] -0.101 | 25 µM, library screen: screen2, EWS-FLI1 expression: high (no doxycycline) -4.23 | 25 µM, library screen: screen2, EWS-FLI1 expression: low (doxycycline-induced shRNA knockdown) -4.28
inactive: 0.025 µM, library screen: screen2, EWS-FLI1 expression: high (no doxycycline) 0.0722 | 0.025 µM, library screen: screen2, EWS-FLI1 expression: low (doxycycline-induced shRNA knockdown) 0.0049 | [1] 0.0872 | [2] 0.0117 | [5] 0.116 | [6] 0.0651 | [4] -0.0123 | [8] -0.0563

COc1ccc(C(=O)C=Cc2ccccc2)cc1
inactive: [1] 0.0817 | [2] 0.0563 | [3] 0.0612 | [4] 0.0356

CC(C)=CC1C(CO)C1(C)C (centres undefined)
inactive: [1] 0.105 | [2] 0.00359 | [3] 0.117 | [4] 0.123

CCOC(=O)c1sc(C)c2c(=O)n(C3CCCCC3)cnc12
inactive: [1] 0.0769 | [2] 0.0757 | [3] 0.067 | [4] -0.0142

Cc1ccc(S(=O)(=O)/C=C/C#N)cc1
active: [3] -0.841 | [7] -0.102 | 25 µM, library screen: screen1, EWS-FLI1 expression: high (no doxycycline) -3.58 | 25 µM, library screen: screen1, EWS-FLI1 expression: low (doxycycline-induced shRNA knockdown) -2.12
inactive: 0.025 µM, library screen: screen1, EWS-FLI1 expression: high (no doxycycline) 0.231 | 0.025 µM, library screen: screen1, EWS-FLI1 expression: low (doxycycline-induced shRNA knockdown) -0.0315 | [1] 0.131 | [2] 0.0518 | [5] 0.14 | [6] -0.0223 | [4] -0.123 | [8] 0.0315

CC(C)(C)c1ccc(S(=O)(=O)/C=C/C#N)cc1
inactive: [5] 0.205 | [6] 0.163 | [8] 0.0273
active: [7] -0.121

C[C@@H](Oc1ccccc1)C(=O)N[C@@H]1C(=O)N2[C@@H]1SC(C)(C)[C@@H]2C(=O)O
inactive: [1] 0.0816 | [2] 0.0301 | [3] 0.188 | [4] 0.189

CC1=C[C@@H]2[C@@H](CC1)[C@](C)(O)CC[C@H]2C(C)C
inactive: [1] 0.0888 | [2] 0.0211 | [3] 0.101 | [4] 0.102

C=C1C2CC[C@@]3(C)[C@H](c4ccoc4)OC(=O)C[C@]13O[C@H]1C[C@H](OC(C)=O)C(C)(C)[C@H](CC(=O)OC)[C@@]21C
inactive: [1] 0.122 | [2] 0.0225 | [3] 0.146 | [4] 0.192

Cc1onc(-c2c(Cl)cccc2Cl)c1C(=O)Nc1ccc(Br)cc1F
inactive: [1] 0.112 | [2] 0.103 | [3] 0.116 | [4] 0.0234

O=C(/C=C/c1ccc(O)c(O)c1)OCCc1ccccc1
active: [7] -0.129
inactive: [5] 0.197 | [6] 0.0712 | [8] 0.0968

O=C(O)/C=C/c1ccc(O)c(O)c1
inactive: [1] 0.082 | [2] -0.0191 | [5] 0.181 | [6] 0.126 | [3] 0.109 | [4] 0.0871 | [7] 0.0522 | [8] 0.0284

O=C(/C=C/c1ccc(O)c(O)c1)O[C@H](Cc1ccc(O)c(O)c1)C(=O)O
inactive: [1] 0.0508 | [2] 0.0752 | [3] 0.0833 | [4] 0.158

N[C@@H](CSCSC[C@H](N)C(=O)O)C(=O)O
inactive: [1] 0.0746 | [2] 0.0305 | [3] 0.129 | [4] 0.147

N#Cc1c(-c2ccc(Br)cc2)cc(-c2ccc3c(c2)OCO3)c(C#N)c1N
inactive: [1] 0.0622 | [2] 0.109 | [3] 0.154 | [4] 0.0524

CCCc1occc(=O)c1C=CO
inactive: [1] -0.0143 | [2] 0.0143 | [3] 0.203 | [4] 0.0516

Nc1ccc(S(=O)(=O)Nc2ccnn2-c2ccccc2)cc1
inactive: [1] 0.0545 | [2] -0.0171 | [5] 0.053 | [6] 0.048 | [3] 0.14 | [4] 0.0403
active: [7] -0.179 | [8] -0.12

Nc1ccc(S(=O)(=O)Nc2ccccn2)cc1
inactive: [1] 0.0477 | [2] 0.097 | [3] 0.18 | [4] 0.163

Nc1ccc(S(=O)(=O)Nc2ncccn2)cc1
inactive: [9] 0.169 | [10] 0.0541 | [1] 0.0966 | [2] 0.142 | [11] 0.163 | [12] 0.0301 | [13] 0.117 | [14] 0.108 | [3] 0.146 | [4] 0.202 | [15] 0.14 | [16] 0.0823 | [17] 0.0532 | [18] 0.0153 | [19] 0.0911 | [20] 0.15

COC(=O)C[C@H]1C(C)(C)C(=O)[C@@H]2CC3C4=CC(=O)O[C@@H](c5ccoc5)[C@]4(C)CC[C@@H]3[C@@]1(C)C2=O (some centres undefined)
inactive: [1] 0.00456 | [2] 0.0839 | [3] 0.0543 | [4] 0.0477

COc1ccc2c(c1)O[C@@H]1c3ccc(OC)cc3OC[C@H]21
inactive: [1] 0.0429 | [2] 0.176 | [3] 0.0512 | [4] 0.136

C[C@H]1O[C@@H](O[C@H]2[C@@H](O)C[C@H](O[C@H]3[C@@H](O)C[C@H](O[C@H]4CC[C@@]5(C)[C@H](CC[C@@H]6[C@@H]5C[C@@H](O)[C@]5(C)[C@@H](C7=CC(=O)OC7)CC[C@]65O)C4)O[C@@H]3C)O[C@@H]2C)C[C@H](O)[C@@H]1O
active: [3] -2.32 | [4] -1.91
inactive: [1] -0.0229 | [2] -0.153

C[C@H]1O[C@@H](O[C@H]2[C@@H](O)C[C@H](O[C@H]3[C@@H](O)C[C@H](O[C@H]4CC[C@@]5(C)[C@H](CC[C@@H]6[C@@H]5CC[C@]5(C)[C@@H](C7=CC(=O)OC7)CC[C@]65O)C4)O[C@@H]3C)O[C@@H]2C)C[C@H](O)[C@@H]1O
active: [1] -2.45 | [2] -2.04 | [3] -3.94 | [4] -4.23

C[C@]12CC[C@H](O)C[C@H]1C[C@@H]1OC13C2[C@H](O)C(=O)[C@]1(C)[C@@H](C2=CC(=O)OC2)CC[C@]31O (some centres undefined)
inactive: [1] 0.026 | [2] -0.0692 | [3] 0.111 | [4] -0.106
